23 molecules from PubChem BioAssay (NCATS) can be followed below.

Structures are written as SMILES. Several values for one entry are separate records, joined by “and”; a condition that tells them apart may be missing. Identical values can stand only once. A number with no mark means an inactive call. Results filed as inconclusive are left out. For part of these data: Measured potencies and affinities stand elsewhere. Activity calls are given as the source filed them. Unless noted, the rule behind the calls is not given here.

As a reminder, the AC50 is the concentration at which the activity in the assay is half-maximal.

Experiment [1] can be described thus: qHTS Assay for Identifying Gametocytocidal Compounds (AID 743244; active = well fitted curve in the direction sought with a large enough effect; an effect the other way counts as inactive or inconclusive; note: potency is the fitted concentration of half-maximal effect;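 for max response: % is set by controls: 0 for no effect and ±100 for the full control effect; actives lower the fluorescent signal which means gametocytes are killed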). The conditions noted are these: P. falciparum 3D7 stage III-V gametocytes, alamarBlue, 72 h; max response: active compounds read low. An outline of the steps: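 A resazurin-based viability read-out was applied to mature P. falciparum gametocytes: 72 h compound treatment, then 24 h dye incubation, with falling fluorescence signalling gametocytocidal effect.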

For experiment [2] the following is noted: Ebola virus entry assay, ratio channel.
For experiment [3] the following is noted: Ebola virus entry assay, green channel fluorescence.
The conditions of experiment [4]: Ebola virus entry assay, reporter ratio channel; Channel type: primary.
The conditions of experiment [5]: Ebola virus entry assay, blue channel (ratio component).
Experiment [6] in a line: qHTS assay for small molecule agonists of the antioxidant response element (ARE) signaling pathway measured by Nrf2-dependant transcriptional activity - cell viability counter screen (AID 720653; active = well fitted curve in the direction sought with a large enough effect in the repeat runs; an effect the other way counts as inactive or inconclusive; note: % is set by controls: 0 for no effect and ±100 for the full control effect). The conditions noted are these: ARE-bla HepG2 viability, CellTiter-Glo ATP luminescence, 16 h; max response: active compounds read low. The procedure, abridged:
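Cytotoxicity counter screen: intracellular ATP quantified by CellTiter-Glo luminescence in the same ARE-bla HepG2 plates, after 16 h compound exposure and a 2 h beta-lactamase substrate step.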

Experiment [7] is described as follows: qHTS assay for cell viability of HEK293 cells (AID 743288; active = well fitted curve in the direction sought with a large enough effect; an effect the other way counts as inactive or inconclusive; note: % is set by controls: 0 for no effect and ±100 for the full control effect; nearly all actives have a fitted effect of over 50% in size). The note with it: ATP luminescence (CellTiter-Glo), 18 h; max response: active compounds read low. The procedure, abridged:
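Steps: plate 2,000 parental HEK293 cells per well; incubate ≥5 h, 37 C; add compounds in DMSO; incubate 18 h, 37 C; add CellTiter-Glo; wait 30 min at room temperature; read luminescence.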
On the technique in general: In qHTS, concentration-response curves come from the screen itself.

The nature of experiment [8]: qHTS assay for cell viability of the p53RE-bla HCT-116 cell line (AID 743292; active = well fitted curve in the direction sought with a large enough effect; an effect the other way counts as inactive or inconclusive; note: % is set by controls: 0 for no effect and ±100 for the full control effect; nearly all actives have a fitted effect of over 55% in size). The procedure, abridged:
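In this qHTS counter-screen, metabolically competent p53RE-bla HCT-116 cells were counted via their ATP content. Compounds were applied for 16 h at 37 C and luciferase-coupled luminescence was measured.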

Consider `CC(C)NCC(O)c1ccc([N+](=O)[O-])cc1` (configuration not stated), for which, in experiment [1], the max response was -16.1%. The result in experiment [2], in experiment [3], in experiment [4] and in experiment [5] was inactive.
For `COc1nn(CSP(=S)(OC)OC)c(=O)s1`, the max response in experiment [6] is -11.6%; in experiment [1] it was 14.2%; in experiment [7] it was -26%. Besides, the Potency entry in experiment [8] is “inactive”. The result in experiment [2], in experiment [3], in experiment [4] and in experiment [5] was inactive.
For the molecule `O=C(O)CCCOc1ccc(Cl)cc1Cl`, the max response was -1.4% in experiment [6], 19% in experiment [1] and -3.48% in experiment [7]. For the same molecule, in experiment [8], the Potency entry is “inactive”. The outcome in experiment [2], in experiment [3], in experiment [4] and in experiment [5] was inactive.
Regarding `O=S(=O)(O)C(F)(F)C(F)(F)C(F)(F)C(F)(F)C(F)(F)C(F)(F)C(F)(F)C(F)(F)F`, the max response was 2.35% and -3.55% in experiment [6]; -9.5% in experiment [1]; -7.88% and -13.4% in experiment [7]. Moreover, the Potency result in experiment [8] is “inactive”. Moreover, the outcome in experiment [2], in experiment [3], in experiment [4] and in experiment [5] was inactive.
Consider `O=[N+]([O-])/N=C1\NCCN1Cc1ccc(Cl)nc1`, for which the max response in experiment [6] was 8.85%; in experiment [1], 3.56% and 4.82%; in experiment [7] it was -6.64%. Besides, the Potency entry in experiment [8] was “inactive”. The result in experiment [2], in experiment [3], in experiment [4] and in experiment [5] was inactive.
Consider `C=CCC1=C(C)C(OC(=O)C2C(C=C(C)C)C2(C)C)CC1=O` (configuration not stated), for which the max response was 6.17% and -10.4% in experiment [6]; -9.3% in experiment [1]; -9.9% and -17.4% in experiment [7]. Besides, the Potency entry in experiment [8] was “inactive”. Besides, the outcome in experiment [2], in experiment [3], in experiment [4] and in experiment [5] was inactive.
Take `O=C(O)COc1nc(Cl)c(Cl)cc1Cl`: the max response in experiment [6] is -15.1%; in experiment [1] it was 14.5%; in experiment [7], -10.3%. The Potency entry in experiment [8] was “inactive”. Besides, the outcome in experiment [2], in experiment [3], in experiment [4] and in experiment [5] was inactive.
In the case of `O=[N+]([O-])c1ccc([As](=O)(O)O)cc1`, the Potency in experiment [1] was 10 µM (active). Besides, the outcome in experiment [2], in experiment [3], in experiment [4] and in experiment [5] was inactive.
As for `Nc1ccc(N=Nc2ccccc2)cc1`, the max response in experiment [6] was -5.85%; in experiment [1] it was 11.9%; in experiment [7], -0.712%. In experiment [8], the Potency entry was “inactive”. Also, the outcome in experiment [2], in experiment [3] and in experiment [4] was inactive.
On to `OCCCBr`, for which the max response in experiment [6] is 4.92%; in experiment [1] it was 31%; in experiment [7], 2.95%. For the same molecule, the Potency entry in experiment [8] is “inactive”. For the same molecule, the outcome in experiment [2], in experiment [3], in experiment [4] and in experiment [5] was inactive.
Regarding `O=C(Nc1ccccc1-c1ccc(Cl)cc1)c1cccnc1Cl`, the results for the max response in experiment [6], in experiment [1] and in experiment [7] were -1.23%, 10.9% and -25.4%, respectively. Also, the Potency entry in experiment [8] is “inactive”. Moreover, the concentration at half-maximal activity (AC50) in experiment [2] is 22.4 µM (active). Also, the molecule was classed as inactive in experiment [3], in experiment [4] and in experiment [5].
On to `CCCCCCCCCC(CC)c1ccc(S(=O)(=O)O)cc1` (configuration not stated), for which the max response in experiment [6] was -0.0281% and -4.65%; in experiment [1], -5.24% and 45.2%; in experiment [7] it was -11.2% and -4.04%. In addition, the Potency result in experiment [8] is “inactive”. For the same molecule, the AC50 in experiment [2] and in experiment [4] was 31.6 µM (active) in each case. The outcome in experiment [3] was inactive.
For `CS(=O)(=O)c1ccc(C(=O)C2C(=O)CCCC2=O)c([N+](=O)[O-])c1`, the max response in experiment [6] was -7.62%; in experiment [1], -23.2%; in experiment [7] it was -4.44%. Moreover, the Potency result in experiment [8] is “inactive”. For the same molecule, the result in experiment [2], in experiment [3], in experiment [4] and in experiment [5] was inactive.
For the molecule `COC(C)(C)CCCC(C)C/C=C/C(C)=C/C(=O)OC(C)C` (configuration not stated), the max response in experiment [6] is -7.11% and 1.67%; in experiment [1], -9.95%; in experiment [7], -16.1% and -28.4%. Further, the Potency entry in experiment [8] was “inactive”. Further, the outcome in experiment [2], in experiment [3], in experiment [4] and in experiment [5] was inactive.
As for `CCn1cc(C(=O)O)c(=O)c2cc3c(cc21)OCO3`, the molecule was classed as inactive in experiment [3], in experiment [4] and in experiment [5].
`[O-][n+]1cccc(CO)c1`: the molecule was classed as inactive in experiment [3], in experiment [4] and in experiment [5].
In the case of `C1CCC(NC2CCCCC2)CC1`, the max response in experiment [6] was 1.26% and -8.57% and 6.08%; in experiment [1] it was 18.7%; in experiment [7], 4.88% and 5.5% and 0.405%. For the same molecule, in experiment [8], the Potency entry was “inactive”. The result in experiment [3], in experiment [4] and in experiment [5] was inactive.
On to `CC(C[N+](C)(C)C)OC(N)=O` (configuration not stated), for which the outcome in experiment [3], in experiment [4] and in experiment [5] was inactive.
As for `[O-][n+]1cccc(/C(Cl)=N/OC[C@@H](O)CN2CCCCC2)c1`, the molecule was called inactive in experiment [3], in experiment [4] and in experiment [5].
Consider `C#CC(C)(CC)OC(=O)c1ccccc1C(=O)O` (configuration not stated), for which the outcome in experiment [3], in experiment [4] and in experiment [5] was inactive.
Regarding `O=[N+]([O-])c1c2ccccc2cc2ccccc12`, the max response in experiment [6] is -1.85%; in experiment [1], -7.57%; in experiment [7], -0.948%. For the same molecule, in experiment [8], the Potency result is “inactive”. In addition, the result in experiment [3], in experiment [4] and in experiment [5] was inactive.
Consider `COCCOCCO`, for which the max response in experiment [6] was -0.036% and -2.85%; in experiment [1], -9.77%; in experiment [7] it was -8% and -15.7%. Further, in experiment [8], the Potency result was “inactive”. In addition, the molecule was classed as inactive in experiment [3], in experiment [4] and in experiment [5].
`O=C(O)c1cc(Oc2ccc(C(F)(F)F)cc2Cl)ccc1[N+](=O)[O-]`: the max response in experiment [6] was -5.54%; in experiment [1], -10.7%; in experiment [7] it was -14.8%. In addition, in experiment [8], the Potency result is “inactive”. For the same molecule, the molecule was called inactive in experiment [3], in experiment [4] and in experiment [5].
